# Where “and” joins values, the source holds several entries; their conditions need not be identical. Identical values can stand only once. The panel holds about 83,000 compounds, 20% with a hit somewhere; the sample as a whole holds those more often.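 Cell lines were cultured in 96-well plates, exposed to a single compound concentration, and assessed for percent growth 48 hours later.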 Calls of active or inactive are those of the source. Rule for the calls: active = growth percent below 10; inactive = the rest.
# Key:
# Test in all cases: NCI-60 one-dose screen, 48 h (100 = growth as untreated, 0 = no growth, -100 = all killed)
# Settings in all cases: 10 µM unless noted
# DU-145 prostate = test system: DU-145 prostate
# K-562 leukemia = test system: K-562 leukemia
# MALME-3M melanoma = test system: MALME-3M melanoma
# MDA-MB-231 breast = test system: MDA-MB-231 breast
# RXF 393 renal = test system: RXF 393 renal
# SF-268 CNS = test system: SF-268 CNS
# SF-295 CNS = test system: SF-295 CNS
# SF-539 CNS = test system: SF-539 CNS
# UACC-257 melanoma = test system: UACC-257 melanoma
# M14 melanoma = test system: M14 melanoma
# HCT-15 colon = test system: HCT-15 colon
# HT29 colon = test system: HT29 colon
# SNB-75 CNS = test system: SNB-75 CNS
# SNB-19 CNS = test system: SNB-19 CNS
# PC-3 prostate = test system: PC-3 prostate
# UACC-62 melanoma = test system: UACC-62 melanoma
# LOX IMVI melanoma = test system: LOX IMVI melanoma
# SK-MEL-28 melanoma = test system: SK-MEL-28 melanoma
# SK-MEL-5 melanoma = test system: SK-MEL-5 melanoma
# U251 CNS = test system: U251 CNS
Compound,growth (DU-145 prostate),growth (K-562 leukemia),growth (MALME-3M melanoma),growth (MDA-MB-231 breast),growth (RXF 393 renal),growth (SF-268 CNS),growth (SF-295 CNS),growth (SF-539 CNS),growth (UACC-257 melanoma),growth (M14 melanoma),growth (HCT-15 colon),growth (HT29 colon),growth (SNB-75 CNS),growth (SNB-19 CNS),growth (PC-3 prostate),growth (UACC-62 melanoma),growth (LOX IMVI melanoma),growth (SK-MEL-28 melanoma),growth (SK-MEL-5 melanoma),growth (U251 CNS)
COc1ccc2c(c1)c(-c1nc(-c3c[nH]c4ncccc34)cs1)cn2CCCCN1CCOCC1,48.9% (inactive),-65.2% (active),-66.7% (active),23.4% (inactive),31.9% (inactive),52.4% (inactive),13.1% (inactive),49.3% (inactive),79.5% (inactive),-53.5% (active),-31.7% (active),-84.4% (active),40.1% (inactive),52.4% (inactive),30.1% (inactive),20.4% (inactive),-34.7% (active),-90.3% (active),–,–
CCN(CC)CCn1c(=O)n(C)c2ccccc21,109% (inactive),103% (inactive),103% (inactive),119% (inactive),106% (inactive),101% (inactive),111% (inactive),98.1% (inactive),97.5% (inactive),108% (inactive),114% (inactive),112% (inactive),97% (inactive),113% (inactive),96.8% (inactive),–,98.4% (inactive),–,–,–
c1ccc2c(c1)sc1ccccc12,110% (inactive),105% (inactive),84% (inactive),93.8% (inactive),107% (inactive),109% (inactive),101% (inactive),93.9% (inactive),109% (inactive),94% (inactive),103% (inactive),99.8% (inactive),85.3% (inactive),98.4% (inactive),–,100% (inactive),93.9% (inactive),105% (inactive),91.1% (inactive),–
COc1cc2c(cc1OC)[C@@H]1C(=O)c3ccc4c(c3O[C@@H]1CO2)C[C@H](C(C)C)O4,85.5% (inactive),19.9% (inactive),56.5% (inactive),78.3% (inactive),102% (inactive),79.7% (inactive),18.6% (inactive),70.7% (inactive),58% (inactive),75.4% (inactive),79.1% (inactive),83.1% (inactive),90.1% (inactive),–,9.13% (active),66.7% (inactive),53% (inactive),98.5% (inactive),17.9% (inactive),–
O=C(O)c1ccccc1N(CCO)CCCl,103% (inactive),100% (inactive),87.1% (inactive),112% (inactive),102% (inactive),103% (inactive),99.8% (inactive),84.6% (inactive),99% (inactive),96% (inactive),87% (inactive),115% (inactive),81.3% (inactive),98.8% (inactive),–,94% (inactive),86.6% (inactive),100% (inactive),101% (inactive),–
COC12CC3(C)C(C4=CC(=O)OC4)CCC3(O)C3CCC4=CC(=O)CCC4(CO1)C32 (centres undefined),117% (inactive),106% (inactive),77.1% (inactive),110% (inactive),112% (inactive),109% (inactive),90.6% (inactive),111% (inactive),100% (inactive),92.6% (inactive),–,103% (inactive),90.6% (inactive),107% (inactive),–,99.6% (inactive),102% (inactive),122% (inactive),106% (inactive),103% (inactive)
O=[N+]([O-])c1ccc(OCc2ccc(S(=O)(=O)F)c(Cl)c2)c(Cl)c1,118% (inactive),99% (inactive),98.6% (inactive),85.9% (inactive),114% (inactive),95.8% (inactive),106% (inactive),93.6% (inactive),118% (inactive),96.9% (inactive),–,99.2% (inactive),92.8% (inactive),108% (inactive),91.4% (inactive),92.6% (inactive),93% (inactive),119% (inactive),99.6% (inactive),107% (inactive)
C[C@]12CC[C@@H](OC(=O)N(CCCl)N=O)C[C@@H]1CC[C@@H]1[C@@H]2CC[C@]2(C)C(=O)CC[C@@H]12,-0.658% (active),23.2% (inactive),108% (inactive),81.9% (inactive),78% (inactive),30.6% (inactive),-15.7% (active),1.49% (active),76.2% (inactive),72.5% (inactive),–,57.9% (inactive),63.4% (inactive),37.5% (inactive),45.6% (inactive),30.4% (inactive),46.4% (inactive),99.4% (inactive),56.8% (inactive),34.5% (inactive)
C#Cc1cccc(Nc2nc(Cl)nc3cc(NC(=O)CF)ccc23)c1,98.1% (inactive),28% (inactive),70.5% (inactive),64.5% (inactive),100% (inactive),87.8% (inactive),71.9% (inactive),89.1% (inactive),88.7% (inactive),48.3% (inactive),–,16.1% (inactive),61.2% (inactive),89% (inactive),57.8% (inactive),72.9% (inactive),65.2% (inactive),73.2% (inactive),37.3% (inactive),79.3% (inactive)
Oc1cc(N2CC2)c(O)cc1N1CC1,9.43% (active),17.1% (inactive),-89.6% (active),96.9% (inactive),-78% (active),7.87% (active),15.9% (inactive),-12% (active),-47.1% (active),-50.4% (active),–,1.49% (active),–,26.8% (inactive),25% (inactive),-67.2% (active),1.44% (active),-50.9% (active),-95% (active),-2.16% (active)
NC(N)=NC(N)=Nc1ccc(Cl)cc1,116% (inactive),99% (inactive),116% (inactive),113% (inactive),108% (inactive),95.4% (inactive),98.1% (inactive),103% (inactive),111% (inactive),114% (inactive),–,97.8% (inactive),77.1% (inactive),105% (inactive),–,111% (inactive),110% (inactive),98.9% (inactive),108% (inactive),–
C=C1C(=O)OC2CC3(C)OC3C3OC3C3=CC(OC3=O)C12 (centres undefined),109% (inactive) and 111% (inactive),-0.414% (active) and 6.29% (active),-53.4% (active) and -59.2% (active),104% (inactive) and 107% (inactive),8.42% (active) and 68.4% (inactive),99.2% (inactive) and 109% (inactive),103% (inactive) and 97.9% (inactive),101% (inactive) and 96.3% (inactive),53.6% (inactive) and 82.2% (inactive),88.3% (inactive) and 91.9% (inactive),–,98.2% (inactive) and 79.6% (inactive),87.7% (inactive) and 90.1% (inactive),104% (inactive) and 103% (inactive),106% (inactive) and 92.2% (inactive),99.3% (inactive) and 82.7% (inactive),93.1% (inactive) and 92% (inactive),52.6% (inactive) and 73.8% (inactive),109% (inactive) and 95% (inactive),–
CC/C(Cc1ccccc1)=C(\c1ccc(OCCN2CCCC2)cc1)c1ccc(OC(=O)NCc2ccccc2)cc1,61.1% (inactive),-39.1% (active),-59.6% (active),51.6% (inactive),56.5% (inactive),67.7% (inactive),86.2% (inactive),59% (inactive),58.1% (inactive),-60.7% (active),–,-42.1% (active),57.7% (inactive),54.9% (inactive),47.8% (inactive),–,49.3% (inactive),-60.3% (active),19.3% (inactive),–
CCOC(=O)C1C(C=C(C)C)C1(C)C (centres undefined),108% (inactive),155% (inactive),140% (inactive),106% (inactive),114% (inactive),101% (inactive),101% (inactive),93.5% (inactive),106% (inactive),106% (inactive),–,116% (inactive),–,103% (inactive),93% (inactive),99.8% (inactive),104% (inactive),–,109% (inactive),99.3% (inactive)
CCCCCCCCCCCCCCCC[N+](C)(C)Cc1ccccc1,26.7% (inactive) and -40.3% (active),15% (inactive) and -22.5% (active),-25% (active) and -55.5% (active),-41.4% (active) and -70.1% (active),0.124% (active),0.106% (active) and -74.5% (active),20.6% (inactive) and -28.5% (active),-61.2% (active) and -99.3% (active),–,-45.6% (active) and -88.7% (active),64% (inactive) and 42% (inactive),-43.6% (active) and -81% (active),-21.6% (active) and -70.3% (active),-40.3% (active),-34.9% (active) and -44.1% (active),-26% (active) and -74.5% (active),-79% (active) and -97.1% (active),-27.7% (active) and -58.1% (active),-86.5% (active) and -100% (active),-16% (active) and -94.9% (active)

# From PubChem BioAssay (NCI)
